# Source: the supplement of paper PMC6555819
# Experiments:
# Assay in all cases: PBM binding z-score (relative to random genomic background probes); higher = stronger binding; sequences stand for … in GC…GCGATTGACAGCGTAGAATGAAGG
# [1] = system: FXR:RXRa (NR concentration 270 nM, RXRa partner concentration 90 nM)
# Method in brief: (§1)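 Ligand-free nuclear receptor dimers were applied to custom Agilent 4×180K protein-binding microarrays whose double-stranded probes carried direct-repeat seeds, single-nucleotide variants, half-site ablations and random human genomic background sequences in 34-nt variable regions. Incubation lasted 1 h. Binding z-scores were computed against the random background probes from regression-normalized fluorescence.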
# [2] = system: LXRa:RXRa (NR concentration 270 nM, RXRa partner concentration 90 nM)
# Method in brief: as §1
# [3] = system: LXRa homodimer (NR concentration 270 nM)
# Method in brief: as §1
# [4] = system: LXRb:RXRa (NR concentration 270 nM, RXRa partner concentration 90 nM)
# Method in brief: as §1
# [5] = system: LXRb homodimer (NR concentration 270 nM)
# Method in brief: as §1
# [6] = system: PPARa:RXRa (NR concentration 270 nM, RXRa partner concentration 90 nM)
# Method in brief: as §1
# [7] = system: PPARg:RXRa (NR concentration 180 nM, RXRa partner concentration 90 nM)
# Method in brief: as §1
# [8] = system: PPARg:RXRa 270nM:90nM, anti-RXR (NR concentration 270 nM, RXRa partner concentration 90 nM)
# Method in brief: as §1
# [9] = system: PPARg:RXRa 30nM:10nM, anti-RXR (NR concentration 30 nM, RXRa partner concentration 10 nM)
# Method in brief: as §1
# [10] = system: PPARg:RXRa 90nM:30nM, anti-RXR (NR concentration 90 nM, RXRa partner concentration 30 nM)
# Method in brief: as §1
# [11] = system: PPARg:RXRa DBDmut IVT, anti-RXR (DBD mutation: RXRa K156A/R161A, NR concentration 270 nM, RXRa partner concentration 90 nM)
# Method in brief: as §1
# [12] = system: PPARg:RXRa IVT, anti-PPARg (NR concentration 270 nM, RXRa partner concentration 90 nM)
# Method in brief: as §1
# [13] = system: PPARg DBDmut:RXRa IVT, anti-PPARg (DBD mutation: PPARg1 K132A/R137A, NR concentration 270 nM, RXRa partner concentration 90 nM)
# Method in brief: as §1
# [14] = system: PPARg DBDmut IVT, anti-PPARg (DBD mutation: PPARg1 K132A/R137A, NR concentration 270 nM)
# Method in brief: as §1
# [15] = system: PPARg homodimer (NR concentration 180 nM)
# Method in brief: as §1
# [16] = system: PXR:RXRa (NR concentration 270 nM, RXRa partner concentration 90 nM)
# Method in brief: as §1
# [17] = system: PXR homodimer (NR concentration 270 nM)
# Method in brief: as §1
# [18] = system: RARa:RXR (NR concentration 270 nM, RXRa partner concentration 90 nM)
# Method in brief: as §1
# [19] = system: RARa homodimer (NR concentration 270 nM)
# Method in brief: as §1
# [20] = system: RARb:RXRa (NR concentration 270 nM, RXRa partner concentration 90 nM)
# Method in brief: as §1
Sequence,PBM binding z-score [1],PBM binding z-score [2],PBM binding z-score [3],PBM binding z-score [4],PBM binding z-score [5],PBM binding z-score [6],PBM binding z-score [7],PBM binding z-score [8],PBM binding z-score [9],PBM binding z-score [10],PBM binding z-score [11],PBM binding z-score [12],PBM binding z-score [13],PBM binding z-score [14],PBM binding z-score [15],PBM binding z-score [16],PBM binding z-score [17],PBM binding z-score [18],PBM binding z-score [19],PBM binding z-score [20]
TAGCCTAGGTCATTCAGGGGCCAGTCTAGAAAGC,4.72,3.65,0.514,2.84,0.819,3.29,1.75,2.25,-0.0756,1.15,1.37,2.68,0.235,0.0209,2,2.58,-0.494,3.47,-0.518,3.75
TCTAGTAGATCAGCAGGTTAAGAAAGCTGGCCAA,0.258,0.127,-0.552,0.373,-0.762,0.734,-0.257,1.37,2.66,2.06,1.99,0.125,-0.189,-1.02,0.292,0.255,-0.699,0.387,-0.353,0.266
CCTTACGGGTCACTCCAGGTTACAGCATCGGAGT,4.9,7.35,2.06,4.72,0.0209,4.42,3.74,3.8,1.1,2.64,2.73,4.01,0.164,-0.572,1.91,4.66,0.311,3.94,0.566,3.86
ATATGTAGCTTATCGGGTCATTCAGTTTGCGCAT,2.02,2.21,1.13,2.2,1.08,2.5,0.837,0.994,0.318,0.857,1.01,1.81,1.36,1.64,1.05,3.2,8.3,2.8,0.765,1.72
AGAATGAGGTTACCTAAGATCAGGGAAACGCTTG,1.57,6.42,-0.328,3.4,-0.272,3.36,2.39,2.16,0.68,1.55,2.92,2.93,1.22,0.151,1.06,1.67,0.241,2.62,-0.231,1.95
GCAGACAGGTTAAACGCAGGTAACTCAGGGTGGC,0.61,1.65,-0.225,0.687,-0.662,1.7,0.69,0.222,-0.592,-0.245,0.14,-0.197,-0.311,-1.1,-0.225,0.235,-0.788,1.11,-0.374,1.12
CGAACTAGGTCAGAACAGGACAGAGAAGGATGAT,1.6,0.878,0.159,0.278,-0.292,2.94,5.04,4.26,1.71,3.03,7.13,7.18,1.45,0.658,0.782,0.74,0.047,0.515,0.919,2.88
GCTCGGAGGACAAAGTCAGAGCTTTGTCCGTAGA,-0.547,-0.56,-0.429,-0.512,-0.588,-0.568,-1.55,-0.786,-1.61,-0.843,-1.01,-0.327,-0.892,-1.25,-0.791,-0.547,-0.9,-0.547,-1.22,0.845
ATCGCAAGGTCGTGAGGTGAGTATACAGAAAGGC,2.59,1.9,-0.0908,1.6,-0.382,3.36,1.49,1.84,0.321,0.863,-0.158,1.26,0.877,-0.102,0.794,1.78,0.241,2.78,-0.445,2.67
TTACCAAGGTGAAGGTCGTTGCTCCCTCTGTAGA,2.26,1.91,0.0546,1.46,-0.474,2.7,2.96,4.34,2.21,3.83,2.04,3.56,-0.269,0.0241,1.17,1.46,0.225,1.65,-0.269,2.39
ATATGTAGGTTACATCCGGGTCATTCGGGCTATG,2.27,4.61,1.71,2.96,1.11,4.42,5.83,5.08,2.18,4.17,7.29,7.46,3.23,1.74,1.58,3.48,1.47,3.61,0.896,2.27
CCAGACAGATGAGAAGGTAACTCAGCCTCGATTA,-0.147,-0.0249,0.532,-0.254,-0.206,-0.358,0.455,-0.402,-0.157,-0.366,0.125,-0.374,0.361,-0.388,1.08,-0.297,0.323,-0.00624,1.43,-0.0941
TCGAGTAGGTTATCAATGGGGCATTCAGCTTTCT,0.264,1.14,-0.501,1.05,-0.428,0.979,-0.105,0.76,1.03,0.852,3.08,1.84,-0.103,-0.254,-0.00524,0.223,-0.333,0.202,-0.0483,0.739
CGTCCAAGTTCAGAGAGGTCAGTGAATGCCGAGT,3.32,3.64,3.27,3.1,0.431,3.19,0.531,1.5,-0.176,0.671,0.453,0.71,-0.268,-0.219,4.09,6.4,13,3.9,1.51,4.09
